Most compounds without a hit are left out; they make up all but 2.5% or so of the library.
rRNA inh HTS: inhibits bacterial ribosomal RNA function over humanized ribosomes | E. coli WT GFP vs humanized-ribosome RFP mutants, fluorescence, 24 h; active compounds read low; DMSO median 0, no signal -100 | 350,000 compounds, 1.6% hits | GFP signal change (wild-type ribosome), % (no concentration beside the values);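 active = significant combined selectivity score with lowered wild-type GFP, culture density cut under 30%, mutant RFP and density less affected; inactive = any of these conditions unmet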
RAD52 inh: RAD52 (human) annealing inhibition; recombinant RAD52 DNA annealing, FRET fluorescence; inhibition, % at 18.7 µM; AID 651710; 360,000 compounds, 0.46% hits;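 active = every replicate showing at least 50% inhibition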
NSD2 inh: NSD2 (human) methyltransferase inhibition; NSD2 peptide methylation, AlphaScreen, 120 min; inhibition, % at 12.5 µM; 310,000 compounds, 0.54% hits; in the data active = inhibition above about 50%
AF4-AF9 inh: inhibitors of human MLL-AF4/AF9 interaction. P42568. AlphaScreen, biotin-AF4 peptide binding to FLAG-AF9. inhibition, % at 10 µM. 350,000 compounds, 0.47% hits. AID 651704;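 active = every replicate reaching a set inhibition limit, whatever the replicate mean, cut at about 25% in these data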;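 note: 0% = plate neutral control median and 100% = total signal loss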
Target sequence (P42568 whole entry, looked up): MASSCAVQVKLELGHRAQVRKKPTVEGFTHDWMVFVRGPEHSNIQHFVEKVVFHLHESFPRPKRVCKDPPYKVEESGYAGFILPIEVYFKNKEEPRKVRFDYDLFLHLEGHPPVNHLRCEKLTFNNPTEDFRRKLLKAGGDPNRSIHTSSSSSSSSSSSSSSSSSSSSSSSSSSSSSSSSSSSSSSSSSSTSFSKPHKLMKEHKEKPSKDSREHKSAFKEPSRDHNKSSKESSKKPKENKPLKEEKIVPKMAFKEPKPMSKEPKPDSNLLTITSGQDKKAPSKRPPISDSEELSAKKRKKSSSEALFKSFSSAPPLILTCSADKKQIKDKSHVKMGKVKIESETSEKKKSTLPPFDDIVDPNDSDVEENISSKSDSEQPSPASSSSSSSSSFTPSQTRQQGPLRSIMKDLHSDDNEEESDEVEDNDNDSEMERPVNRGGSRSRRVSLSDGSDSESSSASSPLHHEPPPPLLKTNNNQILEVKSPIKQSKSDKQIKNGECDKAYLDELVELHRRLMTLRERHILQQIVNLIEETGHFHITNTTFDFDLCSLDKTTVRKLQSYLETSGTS
CASP6 VEID inh: inhibitors of human caspase-6; purified caspase-6, Z-VEID-R110 cleavage fluorescence; inhibition, % at 12.5 µM; 350,000 compounds, 0.53% hits;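 active = mean inhibition across replicates at least about 35%, with every replicate also reaching that limit, limit read from the data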;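 note: 0% = median of neutral control wells and 100% = no fluorescence left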
* marks the source's active call; other numbers are inactive results; nt = not tested or not shown.

SMILES	rRNA inh HTS	RAD52 inh	NSD2 inh	AF4-AF9 inh	CASP6 VEID inh
CO[C@H]1CN(C)C(=O)c2ccc(NC(=O)C3CC3)cc2OC[C@H](C)N(C(=O)CN(C)C)C[C@H]1C	2	1	nt	1	0
COc1ccc(NC(=O)c2cc(-c3cccs3)on2)c(OC)c1	7	-5	nt	34*	0
Cc1ccc(-n2c(SCC(=O)NC3CCS(=O)(=O)C3)nc3ccccc3c2=O)cc1 (centres undefined)	5	-3	2	-1	2
CC(=O)c1c(NCc2ccccc2)nc(=O)n(-c2ccccc2)c1C	nt	nt	-1	nt	nt
O=C1S/C(=C\C=C\c2ccco2)C(=O)N1c1ccc(O)cc1	nt	-14	5	18	43*
CCC1(C)Cc2c(C#N)c(SC)nc(N3CCOCC3)c2CO1 (centres undefined)	-40*	-2	-2	-3	7
Cc1ccc(S(=O)(=O)N[C@H]2C=C[C@@H](CC(=O)NCc3ccncn3)O[C@@H]2CO)cc1	5	-10	nt	0	2
C[C@H]1CN([C@@H](C)CO)S(=O)(=O)c2ccc(C3=CCCCC3)cc2O[C@H]1CN(C)C	6	nt	nt	nt	nt
CNC[C@@H]1Oc2cc(C#CCN(C)C)ccc2S(=O)(=O)N([C@H](C)CO)C[C@H]1C	1	1	nt	15	-1
Cc1cccc(C)c1NS(=O)(=O)c1ccc(-c2ccc(=O)[nH]n2)o1	0	5	-5	1	41*
CO[C@H]1CN(C)C(=O)c2ccc(NS(=O)(=O)c3ccccc3)cc2OC[C@H](C)N(Cc2nccs2)C[C@H]1C	-3	8	nt	3	3
CC1=Nc2cc(C(=O)NCC3CCCO3)ccc2Sc2ccc(Br)cc21 (centres undefined)	-22*	-18	-7	5	0
CN(C)CC(=O)N1CCCCN2[C@H](CO)[C@H](c3ccc(/C=C/c4ccccc4)cc3)[C@H]2C1	-1	62*	nt	3	4
Cc1cccc(N2C(=O)C(O)=C(C(=O)c3cccs3)C2c2ccccc2)n1 (centres undefined)	-32*	-10	3	6	5
C[C@@H]1CCCCO[C@H](CN(C)C(=O)Nc2ccc(F)cc2)[C@@H](C)CN([C@@H](C)CO)C(=O)c2cc(NS(=O)(=O)c3cn(C)cn3)ccc2O1	5	2	nt	-1	0
N#C[C@H]1[C@@H](c2ccccc2C2=CCCCC2)[C@@H](CO)N1C(=O)CN1CCOCC1	0	8	nt	1	1
O=C(NCCc1ccccc1)[C@H]1[C@H](CO)[C@H]2Cn3c(cccc3=O)[C@@H]1N2Cc1ccccn1	5	2	nt	-1	-1
Cc1nn2c(NCc3ccccn3)cc(C(C)(C)C)nc2c1-c1ccccc1	21	-13	-1	nt	1
CC(=O)Nc1cccc(-c2cc(NC(C)=O)c3ncc(-c4cccc(C(C)=O)c4)n3c2)c1	1	-29	-1	0	2
COc1ccc2c3c(n(C)c2c1)[C@H](CO)NCC31CCN(Cc2cc(F)ccc2F)CC1	-1	5	nt	26*	3
CCOC(=O)c1csc(-c2sccc2Br)n1	-27*	4	-9	-3	4
Cc1ccccc1S(=O)(=O)N1CCCCN2[C@H](C1)[C@@H](c1ccc(C#CCN(C)C)cc1)[C@@H]2CO	-5	60*	nt	-4	2
OC[C@H]1[C@H](c2ccc(-c3ccccc3F)cc2)[C@H]2CN(Cc3cccnc3)CCCCN21	2	5	nt	6	47*
CO[C@@H]1CN(C)C(=O)c2ccc(NC(C)=O)cc2OC[C@@H](C)N(C(=O)CC2CC2)C[C@@H]1C	2	2	nt	nt	nt
O=C(O)CNS(=O)(=O)c1ccc2c3c(cccc13)C(=O)N2	24	-14	5	2	32
SMILES	rRNA inh HTS	RAD52 inh	NSD2 inh	AF4-AF9 inh	CASP6 VEID inh
O=C1NC2c3c(Cl)sc(Cl)c3C(=O)C2O1 (centres undefined)	-5	-42	44	-10	69*
O=C(CCOc1ccccc1)N1CCN(S(=O)(=O)c2ccccc2F)CC1	-4	-5	-2	-1	48*
COc1ccccc1-c1ccc(C2[C@H]3CNC[C@@H]2N3Cc2cc(-c3ccccc3)on2)cc1 (some centres undefined)	-54	54*	nt	1	1
O=C(CCl)N1c2ccccc2Sc2ccc3ccccc3c21	nt	nt	0	nt	nt
Cc1noc(C)c1S(=O)(=O)N(C)C[C@@H]1OCCCC[C@H](C)Oc2ccc(NS(=O)(=O)c3ccc(F)cc3)cc2C(=O)N([C@H](C)CO)C[C@@H]1C	-4	nt	nt	nt	nt
COc1cc(-c2nnc(COC(=O)c3ccc(C)o3)o2)cc(OC)c1OC	9	-4	0	-2	35*
CN(C)c1ccc(NC(=O)C2C3C=CC(C3)C2C(=O)O)cc1 (centres undefined)	1	58*	nt	29*	42*
O=C(NCc1ccc(F)cc1)C(c1ccco1)N(C(=O)c1csnn1)C1CC1 (centres undefined)	nt	-8	5	0	0
O=C(NCc1nnnn1-c1ccc(F)cc1)c1ccc([N+](=O)[O-])o1	-14	-5	-2	-5	5
CCCNC(=O)Nc1ccc2c(c1)OC[C@H](C)N(C(=O)c1ccccc1F)C[C@H](C)[C@@H](OC)CN(C)C2=O	-3	18	nt	-1	0
CC(=O)OCC1=C(C(=O)O)N2C(=O)C(NC(=O)c3ccc(COc4cccc(Cl)c4Cl)o3)C2SC1 (centres undefined)	-26*	-14	20	-8	55*
COc1ccc(N(C)S(=O)(=O)c2cccc(C(=O)NCC(c3cccs3)N(C)C)c2)cc1 (centres undefined)	0	-14	2	3	40*
CN(C)c1ccc(CNc2nc(-c3ccccc3)nn2S(C)(=O)=O)cc1	-23*	-8	-2	21	-2
C/C=C/c1ccc([C@@H]2[C@H](CO)N(C(=O)C3CCC3)C23CN(S(=O)(=O)CC)C3)cc1	-2	-45	nt	-6	-1
Cc1ccc(CSCC(=O)N(C)CC(=O)Nc2ccccc2Cl)cc1	-21*	-1	-1	-1	3
O=[N+]([O-])c1ccc(NCCN2CCOCC2)c([N+](=O)[O-])c1	-1	-8	0	2	42*
O=C(C[C@H]1C=C[C@@H](NC(=O)Nc2ccc3c(c2)OCO3)[C@@H](CO)O1)NCc1ccccc1	0	nt	nt	nt	nt
COc1ccccc1-c1ccc(SCC(=O)NCCc2ccccc2)nn1	-32*	-11	13	2	2
COc1cc(O)c2c(c1)oc(=O)c1c3cc(O)c(O)cc3oc21	nt	77*	nt	4	77*
Cn1cc([N+](=O)[O-])c(C(=O)Nc2ccn(C34CC5CC(CC(C5)C3)C4)n2)n1	-26*	5	2	-30	1
CCCCCCCCCCOC(=O)Cn1c(COc2ccccc2OC)[n+](C)c2ccccc21	-55	75*	4	19	-42

Source: PubChem BioAssay
